About 83,000 compounds went through this panel and 20% of them were active in at least one assay; those are over-represented in the sample as a whole.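 Negative percent growth values reflect cell death: -40 means 40% of the cells present at the start died, and -100 means all died.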 A number with no mark means an inactive call. Calls of active or inactive are those of the source. How the source made its calls: active means growth percent below 10; inactive means the rest.

Holding throughout (test): NCI-60 one-dose screen, 48 h (100 = growth as untreated, 0 = no growth, -100 = all killed)
The subject of one assay is EKVX NSCLC. The settings on record: 10 µM unless noted.
The next assay has as its system SN12C renal. The settings on record: 10 µM unless noted.
A further assay has as its system UO-31 renal. The settings on record: 10 µM unless noted.
The subject of a further assay is TK-10 renal. The settings on record: 10 µM unless noted.
In the next assay the test system is ACHN renal. Particulars: 10 µM unless noted.
The subject of the next assay is CAKI-1 renal. Particulars: 10 µM.
For another assay, the system named is A498 renal. Particulars: 10 µM unless noted.
In the next assay the test system is CCRF-CEM leukemia. Particulars: 10 µM unless noted.
Another assay relates to MOLT-4 leukemia. Particulars: 10 µM unless noted.
Another assay deals with SR leukemia. Particulars: 10 µM unless noted.
A further assay relates to RPMI-8226 leukemia. The settings on record: 10 µM unless noted.
Another assay deals with OVCAR-8 ovarian. Particulars: 10 µM unless noted.
In a further assay the test system is OVCAR-5 ovarian. The settings on record: 10 µM unless noted.
The test system of the next assay is OVCAR-4 ovarian. Particulars: 10 µM unless noted.
The test system of another assay is SK-OV-3 ovarian. Particulars: 10 µM unless noted.
In another assay the test system is IGROV1 ovarian. The settings on record: 10 µM unless noted.
In the next assay the test system is HS 578T breast. Particulars: 10 µM unless noted.
For a further assay, the system named is NCI/ADR-RES ovarian. The settings on record: 10 µM unless noted.
The subject of the next assay is SK-MEL-2 melanoma. The settings on record: 10 µM unless noted.
For another assay, the system named is OVCAR-3 ovarian. Particulars: 10 µM unless noted.

Consider `CCOC(=O)/C(F)=C/C1CC1CCc1cccc(C(F)(F)F)c1` (centres undefined), for which the growth in the assay on EKVX NSCLC is 101%; in the assay with SN12C renal, 104%; in the assay on UO-31 renal it was 90.4%; with TK-10 renal it was 99.5%; in the assay with ACHN renal it was 100%; in the assay with CAKI-1 renal, 89.4%. Also, the growth is 93.7% in the assay with A498 renal; 110% in the assay on CCRF-CEM leukemia; 104% in the assay on MOLT-4 leukemia; 106% with SR leukemia; 102% in the assay on RPMI-8226 leukemia; 104% with OVCAR-8 ovarian. Further, the growth with OVCAR-5 ovarian is 100%; with OVCAR-4 ovarian, 107%; in the assay with SK-OV-3 ovarian it was 99.8%; in the assay with IGROV1 ovarian it was 113%; with HS 578T breast, 103%; in the assay on NCI/ADR-RES ovarian, 106%.
With `C=C1C(=O)O[C@@H]2C[C@@H](C)CCC(=O)[C@](C)(OC(C)=O)C[C@H](OC(=O)/C(C)=C\C)[C@@H]12`, the growth in the assay with SK-MEL-2 melanoma is 81%; in the assay with EKVX NSCLC, 73.2%; with UO-31 renal it was 85.4%; in the assay on TK-10 renal it was 55.4%; in the assay with ACHN renal, 41.9%; in the assay with CAKI-1 renal, 63.1%. In addition, the growth with A498 renal was 119%; in the assay on CCRF-CEM leukemia, -17.2% (active); with MOLT-4 leukemia it was 50.8%; in the assay with SR leukemia, 4.94% (active); with OVCAR-8 ovarian, 66.8%; with OVCAR-5 ovarian it was 114%. Further, the growth in the assay with OVCAR-4 ovarian was 81.2%; in the assay on SK-OV-3 ovarian, 94.8%; in the assay with IGROV1 ovarian it was 89.2%; in the assay with OVCAR-3 ovarian it was 34.9%; with NCI/ADR-RES ovarian, 97.2%.
In the case of `COc1ccc(-c2oc3cc(O)cc(O)c3c(=O)c2OC)cc1O`, the growth is 13.2% in the assay with SK-MEL-2 melanoma; 38.7% in the assay on EKVX NSCLC; 26.2% in the assay with UO-31 renal; 52.3% with TK-10 renal; 34.1% in the assay with ACHN renal; 14.9% in the assay on CAKI-1 renal. Also, the growth in the assay with A498 renal is -6.41% (active); in the assay with CCRF-CEM leukemia, 2.67% (active); with MOLT-4 leukemia, 21.4%; in the assay with SR leukemia it was 11%; with RPMI-8226 leukemia, 17.4%; in the assay with OVCAR-8 ovarian it was 26.8%. Also, the growth is 59.8% in the assay on OVCAR-5 ovarian; 46.2% with OVCAR-4 ovarian; 19.2% in the assay on SK-OV-3 ovarian; 39.8% in the assay with IGROV1 ovarian; -7.51% (active) in the assay on OVCAR-3 ovarian; 11.2% with HS 578T breast. Further, in the assay on NCI/ADR-RES ovarian, the growth was 15.4%.
On to `Cc1cc(-c2ccc3nc(N)sc3c2)nc2ccc3[nH]ncc3c12`, for which the growth was -3.92% (active) in the assay on SK-MEL-2 melanoma; 32% in the assay with SN12C renal; 51.4% in the assay on UO-31 renal; 50.1% in the assay with TK-10 renal; 40.7% with ACHN renal; 20.3% with CAKI-1 renal. In addition, the growth in the assay with A498 renal was -9.07% (active); in the assay with CCRF-CEM leukemia, 27.1%; in the assay with MOLT-4 leukemia, 33.2%; with SR leukemia, 13.7%; in the assay with RPMI-8226 leukemia it was 39.6%; in the assay with OVCAR-8 ovarian, 41.2%. For the same compound, the growth in the assay with OVCAR-5 ovarian is 57.6%; in the assay with OVCAR-4 ovarian it was 61.6%; with SK-OV-3 ovarian it was 31.5%; with IGROV1 ovarian, 33.6%; in the assay on HS 578T breast, 6.21% (active); in the assay on NCI/ADR-RES ovarian, 13.6%.
Consider `O=c1[nH]c2cc(Cl)ccc2n1C1CCN(c2ccc3nnc(Cl)n3n2)CC1`, for which the growth was 93.1% with SK-MEL-2 melanoma; 95.3% with SN12C renal; -30.9% (active) with UO-31 renal; 92.9% in the assay on TK-10 renal; 88.2% in the assay with ACHN renal; 78.6% with CAKI-1 renal. The growth with A498 renal is 61.5%; with CCRF-CEM leukemia, 89%; in the assay with MOLT-4 leukemia, 101%; in the assay with SR leukemia, 81.8%; in the assay on RPMI-8226 leukemia, 90.9%; in the assay with OVCAR-8 ovarian, 93.4%. The growth in the assay on OVCAR-5 ovarian is 95.5%; in the assay on OVCAR-4 ovarian it was 88.7%; in the assay on SK-OV-3 ovarian, 77.5%; in the assay on IGROV1 ovarian, 96.6%; in the assay on HS 578T breast, 87.7%; with NCI/ADR-RES ovarian, 99.9%.
As for `CSc1nccc(-c2c(-c3ccc(F)c(OCc4ccc(F)cc4)c3)nc3sccn23)n1`, the growth in the assay on EKVX NSCLC was 89.8%; in the assay on SN12C renal, 74%; with UO-31 renal, 53.7%; with TK-10 renal it was 70%; in the assay on ACHN renal, 43.8%; with CAKI-1 renal it was 68%. Besides, the growth in the assay on A498 renal is 46.5%; in the assay on CCRF-CEM leukemia it was 81.8%; with MOLT-4 leukemia, 45.1%; in the assay with SR leukemia it was 73.4%; in the assay on RPMI-8226 leukemia, 53.2%; in the assay with OVCAR-8 ovarian, 84.4%. Also, the growth with OVCAR-5 ovarian was 95.4%; in the assay on OVCAR-4 ovarian, 61.8%; in the assay with SK-OV-3 ovarian, 71.4%; in the assay with IGROV1 ovarian, 55.8%; in the assay on HS 578T breast it was 88.2%; in the assay on NCI/ADR-RES ovarian, 73.6%.
Regarding `Nc1n[nH]c2cccc(C#Cc3cccc(NC(=O)c4cccc(OC(F)(F)F)c4)c3)c12`, the growth was 91% in the assay with EKVX NSCLC; 39.7% with SN12C renal; 26.9% with UO-31 renal; 97.1% in the assay with TK-10 renal; 31.7% in the assay on ACHN renal; 48.3% in the assay with CAKI-1 renal. The growth is 56.4% with A498 renal; 76.2% with CCRF-CEM leukemia; 35.4% in the assay with MOLT-4 leukemia; 47% in the assay on SR leukemia; 57.2% in the assay on RPMI-8226 leukemia; 60.3% in the assay with OVCAR-8 ovarian. For the same compound, the growth in the assay with OVCAR-5 ovarian is 50.7%; in the assay with OVCAR-4 ovarian, 66.7%; in the assay with SK-OV-3 ovarian it was 105%; in the assay with IGROV1 ovarian it was 19.9%; in the assay on HS 578T breast, 1.43% (active); in the assay with NCI/ADR-RES ovarian it was 57.1%.
On to `CS(=O)(=O)c1nccc(-c2c(-c3ccc(F)c(OCCc4ccc(F)cc4)c3)nc3sccn23)n1`, for which the growth in the assay on EKVX NSCLC was -66.3% (active); in the assay with SN12C renal, 62.4%; in the assay with UO-31 renal, -51.8% (active); in the assay on TK-10 renal, 84.8%; in the assay with ACHN renal, 45.2%; in the assay with CAKI-1 renal it was 44.7%. Moreover, the growth in the assay on A498 renal was 29.1%; in the assay on CCRF-CEM leukemia, 56.4%; in the assay with MOLT-4 leukemia, 14.4%; in the assay on SR leukemia, 0.201% (active); with RPMI-8226 leukemia, -43.2% (active); in the assay on OVCAR-8 ovarian, 69.8%. The growth with OVCAR-5 ovarian is 93.2%; in the assay on OVCAR-4 ovarian it was 51.2%; in the assay with SK-OV-3 ovarian, 84.5%; in the assay with IGROV1 ovarian, -64.9% (active); in the assay with HS 578T breast it was 35.5%; in the assay with NCI/ADR-RES ovarian, 81.3%.

The values are drawn from PubChem BioAssay (NCI).
